KDM5B inhibitor – inhibitors of human KDM5B histone demethylase; AID 1347165; 220,000 tested, 2.6% active; Potency, µM (highest dose often 57.7 µM), usual class: inhibitors; KDM5B demethylase, FDH-coupled NADH fluorescence (FDH is formaldehyde dehydrogenase); Q9UGL1; active = well fitted inhibition curve with a large enough effect; also: nearly all actives have a fitted effect of over 70% in size
Target sequence (Q9UGL1 whole entry, looked up): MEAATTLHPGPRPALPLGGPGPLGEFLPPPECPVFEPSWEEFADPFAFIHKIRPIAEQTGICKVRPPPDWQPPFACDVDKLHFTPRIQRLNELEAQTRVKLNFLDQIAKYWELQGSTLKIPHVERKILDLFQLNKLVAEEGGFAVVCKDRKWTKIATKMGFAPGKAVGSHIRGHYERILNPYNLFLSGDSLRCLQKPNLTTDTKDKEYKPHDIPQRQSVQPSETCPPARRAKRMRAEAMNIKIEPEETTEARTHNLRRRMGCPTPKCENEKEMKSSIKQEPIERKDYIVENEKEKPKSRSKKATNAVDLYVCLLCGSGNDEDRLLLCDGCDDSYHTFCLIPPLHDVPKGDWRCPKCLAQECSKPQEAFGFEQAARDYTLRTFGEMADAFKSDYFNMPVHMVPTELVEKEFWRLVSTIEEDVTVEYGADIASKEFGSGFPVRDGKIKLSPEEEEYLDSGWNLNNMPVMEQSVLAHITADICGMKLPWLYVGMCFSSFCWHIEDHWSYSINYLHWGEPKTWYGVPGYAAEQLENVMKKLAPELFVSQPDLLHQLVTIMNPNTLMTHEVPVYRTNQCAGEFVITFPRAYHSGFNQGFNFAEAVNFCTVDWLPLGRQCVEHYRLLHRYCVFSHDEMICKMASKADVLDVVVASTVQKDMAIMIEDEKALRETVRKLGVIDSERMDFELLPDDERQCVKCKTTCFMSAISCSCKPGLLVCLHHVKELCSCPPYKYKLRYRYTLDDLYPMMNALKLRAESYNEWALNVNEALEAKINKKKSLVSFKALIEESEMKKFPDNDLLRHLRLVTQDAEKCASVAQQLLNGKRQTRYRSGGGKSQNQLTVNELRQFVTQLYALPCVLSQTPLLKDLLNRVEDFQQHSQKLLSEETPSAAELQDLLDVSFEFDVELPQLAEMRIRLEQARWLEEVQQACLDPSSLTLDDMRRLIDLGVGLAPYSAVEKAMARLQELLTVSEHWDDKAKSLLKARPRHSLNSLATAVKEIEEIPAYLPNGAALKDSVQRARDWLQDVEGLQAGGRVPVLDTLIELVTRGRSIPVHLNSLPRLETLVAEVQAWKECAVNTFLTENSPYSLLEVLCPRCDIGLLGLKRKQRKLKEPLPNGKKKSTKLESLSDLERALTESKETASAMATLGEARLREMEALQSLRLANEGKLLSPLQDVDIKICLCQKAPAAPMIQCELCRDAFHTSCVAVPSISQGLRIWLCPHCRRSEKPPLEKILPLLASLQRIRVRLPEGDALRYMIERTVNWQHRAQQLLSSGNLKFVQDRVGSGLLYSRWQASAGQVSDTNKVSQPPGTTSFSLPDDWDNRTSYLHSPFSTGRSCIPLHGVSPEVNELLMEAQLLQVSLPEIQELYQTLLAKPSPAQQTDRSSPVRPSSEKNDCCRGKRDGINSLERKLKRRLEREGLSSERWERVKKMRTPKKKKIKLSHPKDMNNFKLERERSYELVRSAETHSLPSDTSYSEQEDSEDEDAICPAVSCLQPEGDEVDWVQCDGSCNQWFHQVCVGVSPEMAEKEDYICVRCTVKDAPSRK
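Compound dilutions met 200 nM (final) KDM5BΔAP for 10 min at room temperature before substrate addition. The substrate mix held 12.5 µM H3K4me3 with cofactors 25 µM α-ketoglutarate and 50 µM Fe²⁺. NADH signal gain over 30 min defined activity.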
Each line names hits and unclear results; the compound was inactive in the other large screens. Shown is part of a subset that was picked to be rich in hits.

Cc1noc(C)c1-c1cnc(Nc2ccccc2)c2c1CCO2	KDM5B inhibitor 35µM
Cc1ccccc1-n1cc(-c2ccnc(NC3CCN(C)CC3)n2)cn1	KDM5B inhibitor 28µM
Cc1cc(COc2ccc(C(=O)c3ccc(Cl)cc3)cc2)no1	none
COc1cccc(-c2cnc3[nH]cc(CC(N)=O)c3c2)c1	KDM5B inhibitor 35µM
Cn1cc(-c2cc(-c3cnn(C)c3)[nH]n2)cn1	none
O=C(CSc1nccn2nc(-c3cccc4ccccc34)cc12)NCc1ccco1	none
O=C(CSc1nc(=O)n(Cc2cccnc2)c2c1CCC2)N1CCCC1	none
O=c1[nH]cnc2scc(-c3ccc(Cl)cc3)c12	none
O=C(COC(=O)c1cccc([N+](=O)[O-])c1)c1ccc(Cl)cc1	none
O=C(COc1ccc(Br)cc1)Nc1nc(-c2ccc(Br)o2)ns1	none
COc1ccc(-c2ccc3c(c2)C(=O)N2CC[C@H](NS(=O)(=O)c4cccs4)[C@H]2C(=O)N3)cc1	KDM5B inhibitor 22µM
CCc1ccc2c(Cn3cc(S(=O)(=O)N(C)C)ccc3=O)cc(=O)oc2c1	none
Cc1cnc(CCNC(=O)Cc2ccccc2)n1CC1CC1	none
CC(C(=O)NC1CCN(Cc2ccccc2)CC1)C1CCOCC1 (stereo not given)	none
COc1cccc(CNC(=O)c2noc(-c3ccc(C)cc3)n2)c1	none
Cc1ccc(C(=O)N2CCC3(CC2)N(c2ccccc2)C(=O)CS3(=O)=O)cc1	none
COC(=O)CC(NC(=O)N1CCc2c(nc(-c3ccccc3)[nH]c2=O)C1)c1ccccc1 (stereo not given)	none
Oc1ccccc1CN1CCNc2cnc(Nc3ccccc3)cc2C1	KDM5B inhibitor 22µM
Cc1nnc(SCC(=O)NCCc2ccco2)c2nn(-c3ccc(Cl)cc3)c(C)c12	none
NC(=O)c1cc(Sc2ccc3c(c2)OCCCO3)nc2ccccc12	none
COc1ccc(OC)c(NC(=O)Cc2c(C)c3ccc(OC)cc3oc2=O)c1	none
O=C(NCc1ccccn1)c1ccc(Cn2ccn3nc4c(c3c2=O)CCCC4)cc1	none
Oc1ccccc1CN1C[C@H](O)C[C@H]1c1nc(-c2ccccc2)no1	none
COCCCNc1nc2c([S+](=O)([O-])c3ccc(OC)cc3)nnn2c2ccccc12	KDM5B inhibitor 31.6µM
O=c1[nH]c(=O)n(CC2CCCO2)c2nccc(-c3ccc(-c4ccccc4)cc3)c12 (stereo not given)	none
CC(Sc1cc(C(N)=O)c2ccccc2n1)c1nc(C(C)(C)C)no1 (stereo not given)	none
O=C(NCc1cccnc1)c1cc(-c2ccccc2F)cc2c1OCCN2Cc1cccnc1	KDM5B inhibitor 28µM
Cc1ccc2nc(-c3cccnc3)cc(C(=O)NCCc3ccc(F)cc3)c2c1	none
CCCc1noc(-c2ccn3c(CNC(=O)c4ccccc4OC)nnc3c2)n1	KDM5B inhibitor 3.2µM
CCOc1ccc(C2C3=C(CCCC3=O)Nc3nc(-c4ccc(Cl)cc4)nn32)cc1 (stereo not given)	none
CN1CCN(Cc2ccc(Nc3cnc4ccc(N5CCOCC5)nn34)cc2)CC1	none
COc1cccc(-c2cc(C(=O)N3CCN(c4ncccn4)CC3)c3ccccc3n2)c1	none
Cc1onc(-c2c(Cl)cccc2Cl)c1C(=O)N1CCOCC1	none
CN(c1ccccc1)c1ccc2c(n1)CN(Cc1ccccc1)C(=O)CO2	KDM5B inhibitor 35.5µM
Cc1cc(C)cc(C(=O)c2c(-c3ccccc3)cc3ccccn23)c1	none
COc1ccc(CN2CCNC(=O)C2CC(=O)NCc2ccco2)c(F)c1 (stereo not given)	KDM5B inhibitor 10µM
COCCNC(=O)c1ccc2c(c1)N(C)C(CC(=O)N1CCNC(=O)C1)CO2 (stereo not given)	KDM5B inhibitor 28.2µM
CN(C)S(=O)(=O)N(CC(=O)N1CCN(c2ccccc2)CC1)c1ccc(F)cc1	none
O=C(NCCc1cccnc1)c1ccc(C(F)(F)F)cc1	none
CCOc1ccc(S(=O)(=O)N2CCN(C(C(=O)O)c3c[nH]c4cc(F)ccc34)CC2)cc1 (stereo not given)	none
COc1ccc(C2Cn3nnc(C(=O)NC4CCCCCCC4)c3CO2)cc1 (stereo not given)	none
COc1cccc(-c2nnnn2[C@H]2CO[C@H]3[C@@H]2OC[C@@H]3NS(=O)(=O)c2cccs2)c1	none
C#CCNC(=O)c1nc(-c2cccc(C(F)(F)F)c2)c2cnccn12	KDM5B inhibitor 32µM
O=C(CCc1ccnc(N2CCOCC2)c1)NCCN1CCc2ccccc2C1	KDM5B inhibitor 25.1µM
COc1cccc(-c2nc3ccccc3c(C)c2C#N)c1	none
CC(CCNC(=O)c1ccncc1)c1ccccc1 (stereo not given)	none
Cc1cc(C(=O)O)c2c(C(C)C)nn(-c3ccc(F)cc3)c2n1	none
CS(=O)(=O)N1CCCC(C(=O)NCCc2ccc(F)cc2)C1 (stereo not given)	none
Cc1noc(C)c1-c1cc2cc(CNC(C)C)oc2c(NC2CCN(C)CC2)n1	none
Cn1c(=O)[nH]c(=O)c2c1nc(N1CCN(CC(N)=O)CC1)n2Cc1ccc(Cl)cc1	none
COC(=O)CNC(=O)c1nc(-c2cccc(C(F)(F)F)c2)c2ccccn12	KDM5B inhibitor 14µM
CCn1c(CCCOc2ccc(Cl)cc2C)n[nH]c1=S	none
COc1ccc(-c2cc(C[C@H]3CNCC[C@H]3CC(=O)NCc3ccc4c(c3)OCO4)no2)cc1	none
COc1ccc(-c2ccccc2)cc1N1C(=O)[C@@H]2C[C@H]1CN2Cc1nc[nH]c1C	none
Cc1cc(C)n(CC(=O)Nc2cc(C(F)(F)F)ccc2Cl)c(=O)c1C#N	none
COc1ccc(/C(O)=C2\C(=O)C(=O)NC2c2ccc(Cl)cc2)cc1F (stereo not given)	none
Cc1c(C(=O)N2CCC(c3nc4ccccc4o3)CC2)oc2cc(Br)ccc12	none
COCCNc1nc2c(S(=O)(=O)c3ccc(C)c(C)c3)nnn2c2ccc(Cl)cc12	none
Cc1ccc(SC(=O)c2ccc(Cl)cc2Cl)cc1	none
CN(C)C[C@@H]1CN(S(C)(=O)=O)C[C@H]1NC(=O)COc1ccc(Cl)cc1	none
CN(C)C1(CNC(=O)C2CCN(C(=O)c3ccc(F)cc3)CC2)CCCCC1	none
COC(=O)c1cccc(NC(=O)NCC2CCN(CCc3ccc(F)cc3)CC2)c1	none
OC1CCCN(c2ccc(-c3nc(-c4cccc(C(F)(F)F)c4)no3)cn2)C1 (stereo not given)	KDM5B inhibitor 35µM
Cc1cc(C)c(NC(=O)CSc2ncnc3ccccc23)c(Cl)c1	none
COc1cccc(CN2CCOC[C@H](Oc3cccnc3)C2)c1	none
Cc1ccc(C(=O)C(C)OC(=O)c2cc3ccccc3oc2=O)cc1 (stereo not given)	none
CCn1cc(-c2nc3c([nH]2)CC(C)(C)CNC3=O)cn1	none
O=C(Nc1cccc(F)c1)c1ccc2c(c1)OCCO2	none
FC(F)(F)c1cccc(N2CCN(Cc3ncc(-c4ccccc4)o3)CC2)c1	none
Fc1ccccc1CNC(=S)NCc1ccccc1	none
N#C/C(=C/c1ccccc1OCC(=O)O)C(=O)Nc1ccc(N2CCOCC2)cc1	none
O=c1c2c(nc3cc[nH]n13)CN(S(=O)(=O)c1cccc(C(F)(F)F)c1)CC2	none
COc1ccc(CN2CCNc3cc(Nc4ccccc4)ncc3C2)cn1	KDM5B inhibitor 32µM
CCc1ccc2c(COC(=O)C3=NN(C)C(=O)CC3)cc(=O)oc2c1	none
Cc1cccnc1NC(=O)Cc1nc(-c2ccccc2)oc1C	none
Cc1ccc(Nc2nc(-c3ccc(C)cc3C)cs2)cc1	none

Screening data deposited in PubChem by National Center for Advancing Translational Sciences (NCATS).
